MITF TRPM1 HTS – MITF TRPM1 promoter activation in melanoma cells | SK-MEL-5 TRPM1-promoter luciferase, 24 h; % of positive control, neutral wells = 0 | activation, % at 12.5 µM | 300,000 tested, 0.75% active | AID 588334;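 active means mean activation of at least 80% with every replicate also reaching 80%; inconclusive means mean reaches 80% but some replicate falls short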;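 further: 0% = neutral control wells and 100% = parthenolide positive control wells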
esBAF inh – SWI/SNF esBAF complex inhibition | mouse ES cells, Bmi1-luciferase knock-in reporter, 24 h; 100% = twice the neutral-well signal | reporter increase, % at 12.5 µM | 350,000 tested, 2% active; in the data active means activation above about 40%; inconclusive means no clear call, values can overlap the other calls;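 further: 0% = median of the plate's neutral control wells and 100% = double that signal; a rise in the Bmi1 reporter signal indicates esBAF inhibition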
Wnt bcat act – activators of Wnt/beta-catenin signaling | activation, % at 9.35 µM | Wnt/beta-catenin reporter cell assay, activator, plate reader | AID 743398 | 300,000 tested, 1.2% active; in the data active means activation above about 30%, passing the limit was not always enough; inconclusive means no clear call, values can overlap the other calls;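 further: 0% = neutral control wells and 100% = positive control wells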
Vif inh – HIV Vif inhibition; AID 602346; inhibition, % at 7.49 µM; HEK293T cells, Vif self-association by quenched fluorescence, imaging, 24 h; 340,000 tested, 0.35% active; in the data active means inhibition above about 50%, passing the limit was not always enough; inconclusive means no clear call, values can overlap the other calls; inactive means below about 31%
Glyco luc inh – blocks N-linked glycosylation in D54 reporter cells; 360,000 tested, 0.23% active; reporter increase, % at 12.5 µM; D54 ERlucT glycosylation luciferase reporter, 24 h; percent of 100 nM tunicamycin response;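 active means mean luciferase reporter signal, scaled so untreated is 0 and the glycosylation-blocking control 100, at or above a set limit in every replicate; inconclusive means mean reaches the limit but not every replicate does; inactive means mean below the limit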;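 further: luciferase carries N-glycosylation sites so blocking glycosylation raises the light; 0% = median of neutral control wells and 100% = median of 100 nM tunicamycin wells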
PvdQ inh – blocks Pseudomonas aeruginosa PvdQ acylase activity; inhibition, % at 10 µM; 340,000 tested, 0.063% active; purified PvdQ acylase, fluorescence plate reader; in the data active means inhibition above about 30%, passing the limit was not always enough; inconclusive means no clear call, values can overlap the other calls;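 further: 0% = vehicle neutral wells and 100% = reference inhibitor wells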
Ring1 derepress – de-represses Ring1 in mouse ESCs, confirming esBAF inhibition. shares compounds with esBAF inh. mouse ESC E14, Ring1 mRNA RT-qPCR fold change. fold change at 33 µM. 550 tested, under 10 active;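 active means Ring1 gene expression raised more than 2-fold over untreated cells in both replicates at either tested dose; inconclusive means only one replicate above 2-fold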;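 further: Ring1 transcript normalised to actin housekeeping signal by TaqMan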
esBAF Fgf4 qPCR – confirmation of esBAF inhibitors: Fgf4 repression in mouse ESCs; shares compounds with esBAF inh; mouse ESC E14, Fgf4 mRNA qPCR fold change; hits give low values; Fgf4 expression fold change at 33 µM; 550 tested, 4% active; AID 743177;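 active means Fgf4 expression under 0.8 fold of control in both repeat measurements at one or both tested doses; inconclusive means under 0.8 fold in just a single repeat measurement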;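 further: Fgf4 transcript normalised to actin in duplex TaqMan qPCR; cells exposed to compound for 24 h before lysis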
Bmi1 derepress – de-represses Bmi1 in mouse ESCs, confirming esBAF inhibition | 550 tested, under 10 active | mouse ESE14 ES cells, Bmi1 mRNA qPCR fold; hits give high values | shares compounds with esBAF inh | AID 743180 | fold change at 33 µM;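 active means Bmi1 expression fold change above 6 at either tested concentration, seen in replicate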;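 further: higher fold means more Bmi1 de-repression and stronger esBAF inhibition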
A549 cytotox – cytotoxicity in A549 cells. shares compounds with esBAF inh. plate reader. cell viability change % (negative = cytotoxic), % at 25 µM, hits read low. 550 tested, under 10 active. AID 743188; call rule not given here
HepG2 cytotox SP – kills or reduces viability of HepG2 cells. HepG2 cytotoxicity, plate reader; hits give low values. shares compounds with esBAF inh. activity change, negative = inhibition, % at 25 µM. 550 tested, 4% active. AID 743189; in the data active means activity change below about -50%
HEK293 cytotox SP – HEK293 cell cytotoxicity at single point; shares compounds with esBAF inh; plate reader; activity change, negative = inhibition, % at 25 µM, hits read low; 550 tested, 3% active; in the data active means activity change below about -38%, passing the limit was not always enough
* = called active by the depositor; ? = inconclusive; . = no result shown. Compounds with a hit are over-represented: about 2.9% of the library has one in this group of screens.

SMILES	MITF TRPM1 HTS	esBAF inh	Wnt bcat act	Vif inh	Glyco luc inh	PvdQ inh	Ring1 derepress	esBAF Fgf4 qPCR	Bmi1 derepress	A549 cytotox	HepG2 cytotox SP	HEK293 cytotox SP
CCCc1ccc2oc(C(=O)N(Cc3ccncc3)CC3CCCO3)c(C)c2c1 (stereo not given)	7.6	5.9	3.1	-16.3	-7.4	-9.1	.	.	.	.	.	.
O=C(NCc1ccccn1)Nc1ccc(Br)cc1Cl	?	56.2*	24.5	-4.9	1.0	5.2	1.05	0.92	0.978	4.9	44.2	7.2
Cc1ccc(NC(=O)C2CC3CCC2C3)c(Br)c1 (stereo not given)	51.5	73.5*	6.9	5.3	0.4	5.9	1.03	0.999	2.04	-10.4	-17.5	-10.9
COc1ccc2nc(C(c3ccc(C)cc3)n3c(-c4ccccc4Br)nc4ccccc43)[nH]c2c1 (stereo not given)	.	?	-2.8	3.6	-1.0	.	0.963	1.17	1.72	-8.1	3.6	-25.3
Fc1ccc2cc(-c3ccsc3)ncc2c1	72.6	59.9*	36.3*	-1.8	-0.9	3.7	1.3	0.816	1.61	2.0	-2.4	-6.0
C[C@H]1CN([C@@H](C)CO)C(=O)c2cc(C#CC3CCCCC3)cnc2O[C@@H]1CN(C)C(=O)c1ccncc1	.	3.7	.	.	.	.	.	.	.	.	.	.
COc1cccc(/C=N/n2c(N)nc3ccccc32)c1OC	89.9*	73.4*	26.8	-9.3	-1.4	-7.2	1.6	1.02	2.35	-4.2	-12.9	-9.1
C=CCSc1nnc(-c2nnc(SCC=C)n2-c2ccccc2)n1-c1ccccc1	-9.3	4.8	1.5	-3.2	-0.9	-3.3	.	.	.	.	.	.
CCN(CC)C(=O)Oc1ccc2c(=O)c(-c3ccc(OC)cc3)coc2c1	?	60.9*	20.0	-11.9	-5.5	-11.8	1.12	0.828	1.62	-6.3	1.6	-5.6
Cc1ccc(OCc2cc(C(=O)N3CCN(C4CCCC4)CC3)no2)cc1C	12.0	7.9	6.1	-11.3	-2.4	-8.3	.	.	.	.	.	.
CNC[C@H]1Oc2ccc(NC(=O)Cn3cnnn3)cc2C(=O)N([C@H](C)CO)C[C@@H]1C	.	-2.2	.	.	.	.	.	.	.	.	.	.
C[C@H]1CN([C@@H](C)CO)C(=O)c2cc(-c3ccc(C(=O)N(C)C)cc3)cnc2O[C@H]1CN(C)C(=O)c1ccncc1	.	-3.1	.	.	.	.	.	.	.	.	.	.
Cc1ccsc1CN(C)C(=O)C1CCC(=O)N(CCc2cccc(F)c2)C1 (stereo not given)	48.1	64.7*	-0.5	-3.5	1.9	-12.5	1.35	0.966	1.66	-5.6	-20.5	-8.7
CCCNC(=O)N1C[C@H](O)COC[C@H]2O[C@@H](CC(=O)O)CC[C@@H]21	.	-0.2	.	.	.	.	.	.	.	.	.	.
c1ccc(-c2ccc3[nH]ccc3c2)cc1	92.5*	58.7*	16.9	-7.9	-2.6	-13.5	1.03	0.988	2.1	1.5	-17.1	7.8
COCCn1c(SCC(=O)NCC(c2ccccc2)N(C)C)nc2sc3c(c2c1=O)CCC3 (stereo not given)	5.8	1.6	1.0	-8.9	-1.8	-7.7	.	.	.	.	.	.
CCS(=O)(=O)Nc1ccc2c(c1)C(=O)N(C)C[C@H](OC)[C@@H](C)CN(C(=O)COC)[C@H](C)CO2	.	-3.8	.	.	.	.	.	.	.	.	.	.
CC(C)(C)C(=O)NC(=S)Nc1ccc(Cl)c(C(=O)O)c1	-4.1	.	0.4	1.7	0.1	-13.3	.	.	.	.	.	.
CCCCC(=O)N1CCN(c2nc3ccc(F)cc3s2)CC1	34.9	12.3	1.0	-16.7	-7.2	6.9	.	.	.	.	.	.
CC(=O)Nc1cc2c3c(cccc3c1)-c1ccccc1-2	33.6	70.1*	6.3	.	2.0	-14.4	1.27	?	1.49	-5.3	27.3	-7.2
Cc1csc(NC(=O)Nc2ccc(Cl)cc2)n1	63.4	59.9*	18.5	-7.9	1.9	3.4	1.03	0.996	1.57	-13.3	-16.2	-12.3
O=C1/C(=C/c2cccc3ccccc23)CCCc2ccccc21	51.9	57.4*	41.7*	-2.0	-0.9	-10.9	1.15	1.05	1.2	-10.5	1.0	-0.5
CO[C@@H]1CN(C)C(=O)c2cc(NS(=O)(=O)CC(F)(F)F)ccc2OC[C@@H](C)N(Cc2nccs2)C[C@@H]1C	.	4.2	.	.	.	.	.	.	.	.	.	.
Cc1nc(Nc2ccccc2)sc1C(=O)c1ccc(F)cc1	53.2	66.0*	9.5	-1.2	-7.1	-10.3	1.1	0.876	1.47	7.4	-11.6	-0.3
Cc1cc(C)c2c(N)c(C(=O)N/N=C/c3cccnc3)sc2n1	.	.	20.3	0.8	2.9	-13.3	.	.	.	.	.	.
SMILES	MITF TRPM1 HTS	esBAF inh	Wnt bcat act	Vif inh	Glyco luc inh	PvdQ inh	Ring1 derepress	esBAF Fgf4 qPCR	Bmi1 derepress	A549 cytotox	HepG2 cytotox SP	HEK293 cytotox SP
CC(C)(C)Nc1nc(Cl)nc(Nc2ccccc2)n1	.	58.8*	9.3	-10.0	-4.5	-13.8	1.27	?	1.64	-10.3	1.2	-14.0
C[C@@H]1CN([C@@H](C)CO)S(=O)(=O)c2ccc(C#CC3(O)CCCC3)cc2O[C@H]1CN(C)C(=O)c1ccccc1	.	3.7	.	.	.	.	.	.	.	.	.	.
Cc1ccc2c3c([nH]c2c1C)-c1nonc1CC3	46.8	54.6*	11.3	-1.0	-2.6	-10.0	1.22	?	1.75	-3.3	-33.6	-24.1
O=C(Nc1ccc(SC(F)F)cc1)C12CCC(CC1)C2	41.6	56.5*	12.3	23.0	-5.4	11.6	1.18	?	1.69	-4.9	25.8	0.7
c1ccc(Cn2cnc3ccccc32)cc1	63.4	105.8*	.	-1.2	-3.8	2.7	1.38	1.05	1.67	-0.2	-24.3	-10.0
O=C(CCc1ccccc1)Nc1ccc2c(c1)OCCO2	71.0	27.1	16.0	1.3	-4.8	-10.6	.	.	.	.	.	.
N#C[C@@H]1[C@H](c2ccc(C3=CCCCC3)cc2)[C@H](CO)N1C(=O)CN1CCOCC1	.	1.2	.	.	.	.	.	.	.	.	.	.
CCS(=O)(=O)n1nc(-c2ccc(Cl)cc2)nc1SC	65.9	56.9*	.	-3.2	-0.8	-5.2	1.21	0.901	1.24	-15.0	21.5	-19.6
CCCCCCCCCCCCCCCC[n+]1ccc(C(N)=O)cc1	-22.1	.	-26.4	-5.0	-12.3	2.9	.	.	.	.	.	.
O=C(C[C@H]1C[C@@H]2c3cc(NC(=O)c4ccc5c(c4)OCO5)ccc3O[C@@H]2[C@H](CO)O1)NCCN1CCCCC1	.	-1.3	.	.	.	.	.	.	.	.	.	.
Cc1cccc(NC(=O)CN(C)S(=O)(=O)c2ccc(Cl)cc2)n1	5.8	.	.	-3.3	0.0	-8.1	.	.	.	.	.	.
Cc1ccc(C2=NNC(c3cccc(F)c3)S2)cc1 (stereo not given)	-19.5	.	6.3	17.3	-20.3	-10.8	.	.	.	.	.	.

Assay outcomes: PubChem, Broad Institute
